The list is not random: actives were taken first. Their share in the collection is about 2.4%.
Tb PGK inh – T. brucei PGK inhibition | P07378 | PGK/GAPDH coupled, Kinase-Glo luminescence, 60 min | Potency, µM (top dose mostly 57.5 µM), for inactives: at the highest dose activity change, negative = inhibition, usual class: inhibitors | 380,000 compounds, 0.043% hits | AID 602233; also: % is scaled to controls: 0 for no effect and ±100 for the full control effect; nearly all actives have a fitted effect of over 60% in size
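Luminescent ATP detection (Kinase-Glo Plus) follows a 60-minute room-temperature incubation, with wells lacking PGK as controls. Buffer: 100 mM TEA (pH 7.6), 5 mM MgCl2, 0.01% Tween-20. Coupling enzyme GAPDH (100 nM final) supplies unstable 1,3-BPG in-well.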
Pol iota inh – blocks human DNA polymerase iota activity. Pol iota fluorescent replication assay, 10 min. 390,000 compounds, 1% hits. Potency, µM (series often up to 115 µM), without a hit: at the top dose activity, negative = inhibition, usual class: inhibitors. Q9UNA4
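Pol iota at 10 nM preincubated 15 min with compounds at room temperature; reaction started with fluorescent substrate, 50 nM final. Fluorescence read kinetically at 0 and 10 min; buffer-only wells as negative control.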
Pol beta inh – blocks human DNA polymerase beta activity | 340,000 compounds, 1.3% hits | P06746 | Potency, µM (doses to about 114 µM), inactives show at the highest dose activity change, negative = inhibition, usual class: inhibitors | Pol beta primer extension/strand displacement, fluorescence kinetic; also: % is scaled to controls: 0 for no effect and ±100 for the full control effect
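Pol beta (10 nM) was preincubated with compound for 15 min at room temperature. The reaction was then started with 50 nM substrate and read immediately and after a further 10 min at room temperature.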
Pol eta inh-1 – inhibitors of human DNA polymerase eta; 390,000 compounds, 1.2% hits; Potency, µM (titrated, usually from 114 µM), inactives show at the top dose activity change, negative = inhibition, actives largely listed as inhibitors; recombinant Pol eta, fluorescent DNA replication assay; also: % is scaled to controls: 0 for no effect and ±100 for the full control effect
Target sequence (Q9Y253 whole entry, looked up): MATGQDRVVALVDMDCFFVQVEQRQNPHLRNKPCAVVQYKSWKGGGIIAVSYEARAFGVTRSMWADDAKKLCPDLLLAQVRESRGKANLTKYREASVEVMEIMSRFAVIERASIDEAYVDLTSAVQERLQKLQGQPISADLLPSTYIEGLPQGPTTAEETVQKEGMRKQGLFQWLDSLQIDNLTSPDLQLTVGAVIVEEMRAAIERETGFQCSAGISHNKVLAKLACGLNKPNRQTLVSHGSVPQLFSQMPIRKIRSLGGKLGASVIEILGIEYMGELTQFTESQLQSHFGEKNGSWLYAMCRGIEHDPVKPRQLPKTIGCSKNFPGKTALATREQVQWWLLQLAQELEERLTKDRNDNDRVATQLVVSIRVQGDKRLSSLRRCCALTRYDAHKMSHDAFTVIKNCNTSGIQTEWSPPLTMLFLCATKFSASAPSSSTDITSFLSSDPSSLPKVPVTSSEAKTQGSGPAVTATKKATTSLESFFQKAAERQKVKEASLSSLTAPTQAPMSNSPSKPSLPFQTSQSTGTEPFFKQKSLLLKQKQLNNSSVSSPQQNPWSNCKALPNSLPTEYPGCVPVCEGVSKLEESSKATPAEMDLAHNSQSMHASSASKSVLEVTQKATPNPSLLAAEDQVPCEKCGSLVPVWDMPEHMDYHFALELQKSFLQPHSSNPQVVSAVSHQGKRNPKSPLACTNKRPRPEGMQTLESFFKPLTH
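Pol eta (10 nM) was preincubated with compounds for 15 min at room temperature, after which fluorescent replication substrate (50 nM final) was added to start the reaction. Fluorescence was read kinetically at 0 and 10 min.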
Pol kappa inh-1 – inhibitors of human DNA polymerase kappa | purified Pol kappa, fluorescent DNA synthesis assay, 10 min | Potency, µM (doses to about 107 µM), for inactives: top-dose activity, negative = inhibition, most hits filed as inhibitors | 400,000 compounds, 0.53% hits; also: % is scaled to controls: 0 for no effect and ±100 for the full control effect
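Enzyme at 10 nM met test compounds for 15 min at room temperature. Substrate addition (50 nM final) began the reaction, which was monitored by fluorescence at 0 and 10 min.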
FEN1 inh-1 – human FEN1 inhibition; P39748; Recombinant FEN1 flap cleavage, fluorescence, 15 min; Potency, µM (doses to about 114 µM), without a hit: at the highest dose activity change, negative = inhibition, usual class: inhibitors; 390,000 compounds, 0.35% hits; also: % is scaled to controls: 0 for no effect and ±100 for the full control effect; nearly all actives have a fitted effect of over 65% in size
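Potency values derive from four-parameter Hill fits of normalized qHTS data. The reaction used 10 nM FEN1 preincubated 15 min at room temperature with compound, then 50 nM DNA substrate, read at 0 and 15 min.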
Pol iota confirm – Inhibitors of human DNA polymerase iota, confirmation; shares compounds with Pol kappa inh-1; Pol iota primer extension, TAMRA/BHQ fluorescence; Potency, µM, most hits filed as inhibitors; 1,500 compounds, 77% hits
Pol kappa inh-2 – Pol kappa (human) inhibition, cherry-pick confirmation. shares compounds with Pol eta inh-1. purified Pol-kappa, fluorescent strand-displacement substrate. Potency, µM, actives largely listed as inhibitors. 920 compounds, 76% hits
Pol eta inh-2 – confirmation of human DNA polymerase eta inhibitors | shares compounds with Pol eta inh-1 | Pol eta primer extension, TAMRA/BHQ fluorescence, 10 min | Potency, µM, actives largely listed as inhibitors | 2,600 compounds, 64% hits | AID 720502
FEN1 inh-2 – FEN1 inhibition, cherry-pick retest; FEN1 flap cleavage, TAMRA/BHQ2 fluorogenic DNA substrate; 880 compounds, 79% hits; AID 720498; Potency, µM, usual class: inhibitors; shares compounds with FEN1 inh-1; also: nearly all actives have a fitted effect of over 60% in size
* marks the source's active call; other numbers are inactive results; i = inactive; ? = inconclusive; · = not tested or not shown; [ ] = remark or other dose. Calls follow the shape of the dose curve; as a rule, active = well fitted curve in the direction sought with a large enough effect; inconclusive = small, poorly fitted or top-dose-only effect, or another doubt; inactive = no such curve, though single readings can be large; an effect the other way counts as inactive or inconclusive. Potency is read from the fitted curve at half-maximal effect.

SMILES	Tb PGK inh	Pol iota inh	Pol beta inh	Pol eta inh-1	Pol kappa inh-1	FEN1 inh-1	Pol eta inh-2	others
Cc1ccc2oc(-c3ccc(NC(=O)c4ccncc4)cc3O)nc2c1	7%	76%	?	11%	-11%	-7%	·
O=C(O)c1ccc(CSc2nc3ccc(N4C(=O)C5C6C=CC(C6)C5C4=O)cc3s2)cc1 (stereo unspecified)	-9%	?	2%	28µM*	-12%	-5%	?
Cc1ccc(-n2cccc2/C=C2/C(=N)N3C(=NC2=O)SN=C3S(C)(=O)=O)cc1Cl	-9%	22µM*	28µM*	14µM*	?	?	?	Pol iota confirm=84*;FEN1 inh-2=85*
CC(=O)Nc1ccc(C=NNc2ccc(S(=O)(=O)Nc3ccccc3C(=O)O)cc2[N+](=O)[O-])cc1	-9%	?	·	22µM*	-30%	50µM*	76*	Pol iota confirm=?;Pol kappa inh-2=21*;FEN1 inh-2=85*
C#CCN1C(=O)S/C(=C\c2ccc(-c3ccc(C(=O)O)cc3C)o2)C1=O	?	8.9µM*	16µM*	7.1µM*	18µM*	?	8.5*	Pol iota confirm=15*;FEN1 inh-2=?
Cc1cc(C)c(Cn2cnc3nc4c(cc3c2=O)CCCC4)c(C)c1	10%	25%	-8%	-7%	-7%[60.1 µM]	-12%	·
Cc1ccc(S(=O)(=O)N2CCN(c3nc(-c4cccs4)nc4cccnc34)CC2)cc1	·	7%	·	·	-15%	11%	·
Oc1ccc(/C=N/Nc2ccc(Cl)nn2)c(O)c1O	-9%	?	18µM*	10µM*	?	?	30*	Pol iota confirm=17*;FEN1 inh-2=38*
COc1ccccc1NC(=O)c1cc2ccc(O)cc2o/c1=N\O	-4%	-12%	-17%	?	-35%	-17%	·
CC(=O)c1ccc(N2C(=O)Nc3ccccc3S2(=O)=O)cc1	8%	11%	3%	-9%	-11%[60.1 µM]	16%	·
COc1cc(/C=C2\SC(=Nc3ccc(Cl)c(C(=O)O)c3)NC2=O)c(Br)c(Br)c1O	-10%	22µM*	8.9µM*	18µM*	40µM*	25µM*	?	Pol iota confirm=67*;Pol kappa inh-2=8.4*;FEN1 inh-2=38*
Cc1c2cnn(CC(=O)NCc3ccc(Cl)cc3)c(=O)c2c(C)n1Cc1ccc(F)cc1	8%	1%	?	-11%	-7%	16%	·
O=C(O)CN1C(=O)/C(=C\c2cc([N+](=O)[O-])ccc2OCc2ccccc2Cl)SC1=S	-15%	28µM*	40µM*	22µM*	?	-16%	?	Pol iota confirm=?
Cc1cccc(N2CCN(c3ccc4cc(S(=O)(=O)N5CCC(C)CC5)ccc4n3)CC2)c1C	-8%	8%	-25%	-18%	-10%	-2%	·
COc1oc(=O)c2cc(N)ccc2c1Cl	·	·	·	·	7%[60.1 µM]	·	·
COc1ccc(-c2cn3c(n2)sc2cc(C(=O)NCCCN4CCCCCC4)ccc23)cc1	4%	17%	0%	?	-35%	-4%	·	Pol kappa inh-2=?;FEN1 inh-2=38*
O=C1NC(=O)/C(=C\c2ccc(O)cc2O)S1	3%	?	1.6µM*	2.8µM*	11µM*	16µM*	27*	Pol iota confirm=30*;FEN1 inh-2=67*
CN1CCN(c2ccc(Nc3c4ccccc4nc4ccccc34)cc2)CC1	·	·	·	·	19µM*	·	·	Pol iota confirm=42*;Pol kappa inh-2=30*;FEN1 inh-2=19*
COc1cc2c(oc(=O)c3cc(C)cc(OC)c32)c2c(C3OC(C)C(O)C(C)(O)C3O)ccc(O)c12 (stereo unspecified)	i	14µM*	·	4µM*	40µM*	3.5µM*	21*	Pol iota confirm=30*;FEN1 inh-2=0.85*
O=C(CNC(=O)C(c1ccccc1)c1ccccc1)OCC(=O)c1ccc2ccccc2c1	·	10%	·	·	-9%	13%	·
CN(C)CCNc1ccc2ncn3c4ccc(O)cc4c(=O)c1c23	i	79µM*	·	?	22µM*	8.9µM*	·	Pol iota confirm=12*;Pol kappa inh-2=9.5*;FEN1 inh-2=4.8*
CC(=O)Nc1sc2c(c1-c1nc3ccccc3s1)CCCNC2	·	·	·	·	·	·	·	Pol iota confirm=?;FEN1 inh-2=34*
CN1/C(=C\C=O)C(C)(C)c2ccccc21	i	61%	5%	-4%	-2%	-3%	·
Cc1ccnc2nc(C(=O)Nc3nnc(-c4ccc(Cl)cc4)o3)nn12	-6%	?	?	?	?	-11%	?	Pol iota confirm=42*
CCn1c(C(=O)Nc2ccccc2C(=O)OC)cc2sc(Cl)cc21	-11%	9%	22%	-24%	11%	-10%	·
SMILES	Tb PGK inh	Pol iota inh	Pol beta inh	Pol eta inh-1	Pol kappa inh-1	FEN1 inh-1	Pol eta inh-2	others
O=C(O)c1cc(NC(=O)c2ccc([N+](=O)[O-])cc2)cc(NC(=O)c2ccc([N+](=O)[O-])cc2)c1	-7%	-12%	9%	?	-9%	?	·	FEN1 inh-2=?
Cc1ccc(NC2=CC(=O)C(=O)c3ccccc32)c(C)c1	-5%	44%	·	-31%	1%	7%	·
O=C(Nc1ccc2nc(-c3ccc4nc[nH]c4c3)[nH]c2c1)c1cccs1	i	1.1µM*	4.5µM*	20µM*	35µM*	45µM*	?	Pol iota confirm=?;FEN1 inh-2=?
O=C(c1cc2ccccc2[nH]1)c1cc2cc(O)ccc2[nH]1	·	7%	·	·	6%	-7%	·
NS(=O)(=O)c1ccc(NC(=O)c2ccc3nccnc3c2)cc1	i	82%	25%	-1%	-2%	-8%	·
COc1ccc(-n2c(SCC(=O)Nc3nccs3)nnc2-c2ccc(Cl)cc2)cc1	0%	13%	·	?	0%	17%	·	Pol iota confirm=?
Cc1nnc(C)n1/N=C/c1ccc(-c2ccccc2Cl)o1	i	129%	60%	-12%	-2%	-4%	·
O=S(=O)(O)c1cc(Cl)cc(N=Nc2ccc(O)cc2O)c1O	?	i	·	13µM*	-170%	56µM*	43*	Pol iota confirm=12*;Pol kappa inh-2=6.7*;FEN1 inh-2=85*
[O-][N+](=NC1C=Cc2ccccc21)C1C=Cc2ccccc21 (stereo unspecified)	·	-14%	·	·	-6%	-13%	·
Cc1ccc2c(=O)cc(C(=O)Nc3nc4ccc(Cl)cc4s3)oc2c1	8%	5%	-1%	2%	3%	17%	·
O=C(O)Cc1ccc(N=Nc2c(O)c(C(=O)O)cc3ccccc23)cc1	?	7.9µM*	32µM*	7.1µM*	?	50µM*	21*	Pol iota confirm=21*;FEN1 inh-2=67*
CCCCn1c(=O)[nH]c(=O)c2c1nc(CN1C(=O)c3ccccc3S1(=O)=O)n2CCC	-4%	-5%	29%	-9%	-3%	-4%	·
COc1ccc2c(c1OC)C(Cc1ccccc1)N1CCc3cc4c(cc3C1C2)OCO4 (stereo unspecified)	·	·	·	·	-11%[19.4 µM]	·	·
CN(C)CC(O)Cn1c2ccc(Br)cc2c2cc(Br)ccc21 (stereo unspecified)	·	·	·	·	6%[19.4 µM]	·	·

Bioassay records: PubChem, National Center for Advancing Translational Sciences (NCATS)
